Here are results for 38 targets from the supplement of paper PMC12067093, “Discovery and optimisation of a covalent ligand for TRIM25 and its application to targeted protein ubiquitination” (Chemical Science, 2025).

Compound in the test: CC1Cc2ccccc2N1C(=O)C1CCCN(C1)C(=O)CCl (mixture of isomers) [TRIM25 ligand 11 (diastereomer mixture)]
Briefly: probe-labelled cysteine peptide fold change vs DMSO (competition) (log2 fold change); higher = less target engagement (more negative = stronger competition). As to conditions: THP-1, incubation time: 4 h.

Of roughly 21,000 targets only a part is listed; those with the largest changes were picked by preference.
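Also: competitive chemoproteomic profiling in live THP-1 cells with an iodoacetamide desthiobiotin (IA-DTB) probe, comparing probe-labelled peptide intensities in compound-treated cells against DMSO-treated controls.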

Sequence of UniProt P52788 (P52788 whole entry, looked up): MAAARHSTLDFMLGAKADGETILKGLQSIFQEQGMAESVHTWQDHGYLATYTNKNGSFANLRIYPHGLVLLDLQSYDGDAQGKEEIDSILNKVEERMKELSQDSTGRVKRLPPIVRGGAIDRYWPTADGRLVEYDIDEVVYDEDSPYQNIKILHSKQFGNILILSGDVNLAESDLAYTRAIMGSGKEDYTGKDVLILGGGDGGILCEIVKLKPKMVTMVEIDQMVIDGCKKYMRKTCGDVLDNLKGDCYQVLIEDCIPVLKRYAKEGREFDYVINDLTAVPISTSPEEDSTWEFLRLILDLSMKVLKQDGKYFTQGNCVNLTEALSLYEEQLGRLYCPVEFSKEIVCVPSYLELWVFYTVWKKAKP
Sequence of UniProt Q8NB90 (Q8NB90 whole entry, looked up): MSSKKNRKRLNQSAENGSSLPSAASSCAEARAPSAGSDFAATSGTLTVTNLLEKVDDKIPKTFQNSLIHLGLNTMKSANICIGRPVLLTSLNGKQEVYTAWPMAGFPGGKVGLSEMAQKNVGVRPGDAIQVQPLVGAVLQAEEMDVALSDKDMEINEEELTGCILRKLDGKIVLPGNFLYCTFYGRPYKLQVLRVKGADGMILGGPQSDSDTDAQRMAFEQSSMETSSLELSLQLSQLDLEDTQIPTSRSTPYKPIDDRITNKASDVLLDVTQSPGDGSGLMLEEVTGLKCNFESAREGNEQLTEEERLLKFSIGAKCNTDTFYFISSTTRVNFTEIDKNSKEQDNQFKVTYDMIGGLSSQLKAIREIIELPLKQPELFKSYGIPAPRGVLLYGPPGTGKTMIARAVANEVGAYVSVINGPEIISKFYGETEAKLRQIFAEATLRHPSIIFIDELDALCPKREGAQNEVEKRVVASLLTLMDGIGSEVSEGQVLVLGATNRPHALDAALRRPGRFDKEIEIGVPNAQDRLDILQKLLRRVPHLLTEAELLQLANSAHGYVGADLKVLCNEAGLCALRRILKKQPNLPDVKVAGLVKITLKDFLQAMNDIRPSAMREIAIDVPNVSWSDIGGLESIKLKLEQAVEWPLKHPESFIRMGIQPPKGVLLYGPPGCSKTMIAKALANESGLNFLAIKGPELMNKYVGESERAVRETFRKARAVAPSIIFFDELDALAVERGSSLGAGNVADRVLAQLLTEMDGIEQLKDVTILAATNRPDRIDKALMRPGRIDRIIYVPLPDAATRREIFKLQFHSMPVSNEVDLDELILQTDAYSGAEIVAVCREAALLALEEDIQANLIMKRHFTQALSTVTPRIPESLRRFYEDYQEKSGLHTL
Sequence of UniProt O95149 (O95149 whole entry, looked up): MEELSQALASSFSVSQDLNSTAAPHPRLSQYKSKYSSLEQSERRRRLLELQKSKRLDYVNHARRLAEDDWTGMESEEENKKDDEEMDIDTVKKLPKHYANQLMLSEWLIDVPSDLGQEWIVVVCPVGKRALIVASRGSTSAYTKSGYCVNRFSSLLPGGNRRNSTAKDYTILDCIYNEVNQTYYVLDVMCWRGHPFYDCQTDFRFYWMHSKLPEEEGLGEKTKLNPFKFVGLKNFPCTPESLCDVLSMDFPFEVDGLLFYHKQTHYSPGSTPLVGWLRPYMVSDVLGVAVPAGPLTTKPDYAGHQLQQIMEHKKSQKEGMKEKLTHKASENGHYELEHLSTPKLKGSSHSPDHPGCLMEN
Sequence of UniProt Q15758 (Q15758 whole entry, looked up): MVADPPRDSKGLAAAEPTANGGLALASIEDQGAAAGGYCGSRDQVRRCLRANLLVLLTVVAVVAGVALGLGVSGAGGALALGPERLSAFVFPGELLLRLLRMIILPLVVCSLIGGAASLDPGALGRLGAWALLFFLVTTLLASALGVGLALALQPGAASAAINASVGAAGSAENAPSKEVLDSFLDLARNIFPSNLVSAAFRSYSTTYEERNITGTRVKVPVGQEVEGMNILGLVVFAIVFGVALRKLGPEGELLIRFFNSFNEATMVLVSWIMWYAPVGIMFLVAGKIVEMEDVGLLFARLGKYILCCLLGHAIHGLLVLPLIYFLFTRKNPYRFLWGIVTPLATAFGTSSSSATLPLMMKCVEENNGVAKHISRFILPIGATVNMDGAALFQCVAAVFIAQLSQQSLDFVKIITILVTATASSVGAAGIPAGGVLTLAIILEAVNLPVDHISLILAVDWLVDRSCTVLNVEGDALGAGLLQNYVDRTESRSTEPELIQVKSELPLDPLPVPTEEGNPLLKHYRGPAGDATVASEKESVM
Sequence of UniProt Q9UHB9 (Q9UHB9 whole entry, looked up): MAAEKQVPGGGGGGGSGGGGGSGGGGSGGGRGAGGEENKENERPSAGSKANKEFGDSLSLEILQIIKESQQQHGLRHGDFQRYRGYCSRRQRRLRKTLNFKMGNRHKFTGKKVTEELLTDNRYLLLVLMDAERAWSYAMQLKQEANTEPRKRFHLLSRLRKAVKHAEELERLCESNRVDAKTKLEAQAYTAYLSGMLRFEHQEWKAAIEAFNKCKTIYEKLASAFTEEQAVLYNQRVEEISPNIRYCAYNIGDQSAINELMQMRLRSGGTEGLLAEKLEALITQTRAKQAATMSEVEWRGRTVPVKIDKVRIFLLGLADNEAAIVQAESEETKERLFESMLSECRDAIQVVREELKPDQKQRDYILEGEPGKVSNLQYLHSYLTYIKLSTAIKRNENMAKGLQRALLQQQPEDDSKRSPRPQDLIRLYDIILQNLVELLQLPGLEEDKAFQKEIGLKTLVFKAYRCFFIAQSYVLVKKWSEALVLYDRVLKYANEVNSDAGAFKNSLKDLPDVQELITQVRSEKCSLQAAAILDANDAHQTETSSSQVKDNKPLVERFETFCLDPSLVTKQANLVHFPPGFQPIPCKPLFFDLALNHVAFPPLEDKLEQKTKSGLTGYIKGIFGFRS
Sequence of UniProt P22307 (P22307 whole entry, looked up): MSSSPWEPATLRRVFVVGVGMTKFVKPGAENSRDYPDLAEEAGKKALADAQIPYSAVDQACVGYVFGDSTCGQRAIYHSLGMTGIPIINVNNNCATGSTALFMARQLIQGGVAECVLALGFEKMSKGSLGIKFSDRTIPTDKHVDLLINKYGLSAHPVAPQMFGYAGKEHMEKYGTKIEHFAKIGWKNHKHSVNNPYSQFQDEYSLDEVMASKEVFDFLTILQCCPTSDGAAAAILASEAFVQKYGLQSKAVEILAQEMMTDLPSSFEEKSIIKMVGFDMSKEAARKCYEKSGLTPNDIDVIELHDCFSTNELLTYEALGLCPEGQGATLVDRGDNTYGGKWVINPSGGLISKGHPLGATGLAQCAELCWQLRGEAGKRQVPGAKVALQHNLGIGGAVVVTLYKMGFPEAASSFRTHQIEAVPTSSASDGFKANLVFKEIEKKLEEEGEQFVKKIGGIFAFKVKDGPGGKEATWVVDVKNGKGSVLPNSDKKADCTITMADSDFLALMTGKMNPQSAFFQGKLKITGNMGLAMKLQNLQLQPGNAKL
Sequence of UniProt Q99442 (Q99442 whole entry): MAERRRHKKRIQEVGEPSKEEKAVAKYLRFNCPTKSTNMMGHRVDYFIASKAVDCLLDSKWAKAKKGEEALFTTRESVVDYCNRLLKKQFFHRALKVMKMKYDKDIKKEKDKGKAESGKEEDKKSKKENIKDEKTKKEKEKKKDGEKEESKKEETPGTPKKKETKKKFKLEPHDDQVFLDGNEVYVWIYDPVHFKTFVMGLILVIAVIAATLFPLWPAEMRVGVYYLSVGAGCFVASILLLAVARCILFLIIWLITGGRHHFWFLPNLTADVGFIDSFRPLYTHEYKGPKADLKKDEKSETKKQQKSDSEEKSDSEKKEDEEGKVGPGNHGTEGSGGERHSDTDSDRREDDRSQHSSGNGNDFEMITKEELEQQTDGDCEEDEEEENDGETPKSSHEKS
Sequence of UniProt Q96DX4 (Q96DX4 whole entry, looked up): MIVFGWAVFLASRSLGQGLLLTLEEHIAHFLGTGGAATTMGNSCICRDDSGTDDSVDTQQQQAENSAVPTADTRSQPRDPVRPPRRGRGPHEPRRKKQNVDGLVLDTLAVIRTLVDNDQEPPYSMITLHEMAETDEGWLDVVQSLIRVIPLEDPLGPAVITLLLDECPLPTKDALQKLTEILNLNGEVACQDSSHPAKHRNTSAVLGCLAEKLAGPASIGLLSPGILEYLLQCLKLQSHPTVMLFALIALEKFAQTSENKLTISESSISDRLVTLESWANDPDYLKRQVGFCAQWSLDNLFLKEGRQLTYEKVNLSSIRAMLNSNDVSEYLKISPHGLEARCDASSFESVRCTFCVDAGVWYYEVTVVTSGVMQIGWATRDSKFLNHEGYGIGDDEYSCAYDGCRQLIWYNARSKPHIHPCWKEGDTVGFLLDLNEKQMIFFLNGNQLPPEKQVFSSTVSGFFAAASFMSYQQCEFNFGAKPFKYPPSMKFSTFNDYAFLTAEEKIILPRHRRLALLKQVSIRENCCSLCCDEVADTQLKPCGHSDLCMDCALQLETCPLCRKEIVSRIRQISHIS
Sequence of UniProt Q9UBX3 (Q9UBX3 whole entry, looked up): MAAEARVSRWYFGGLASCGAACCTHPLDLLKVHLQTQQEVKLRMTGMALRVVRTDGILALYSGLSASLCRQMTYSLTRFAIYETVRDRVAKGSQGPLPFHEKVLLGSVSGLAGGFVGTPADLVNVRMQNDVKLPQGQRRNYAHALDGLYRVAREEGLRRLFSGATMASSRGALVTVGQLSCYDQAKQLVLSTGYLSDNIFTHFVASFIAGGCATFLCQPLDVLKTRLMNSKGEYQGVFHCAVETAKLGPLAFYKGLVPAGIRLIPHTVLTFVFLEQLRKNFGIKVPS
Sequence of UniProt P09234 (P09234 whole entry, looked up): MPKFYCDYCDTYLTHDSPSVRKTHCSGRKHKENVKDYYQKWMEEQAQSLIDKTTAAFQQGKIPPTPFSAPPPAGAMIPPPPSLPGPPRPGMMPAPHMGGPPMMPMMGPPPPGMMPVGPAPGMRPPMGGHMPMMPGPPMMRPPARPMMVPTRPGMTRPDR
Sequence of UniProt Q9Y6B6 (Q9Y6B6 whole entry, looked up): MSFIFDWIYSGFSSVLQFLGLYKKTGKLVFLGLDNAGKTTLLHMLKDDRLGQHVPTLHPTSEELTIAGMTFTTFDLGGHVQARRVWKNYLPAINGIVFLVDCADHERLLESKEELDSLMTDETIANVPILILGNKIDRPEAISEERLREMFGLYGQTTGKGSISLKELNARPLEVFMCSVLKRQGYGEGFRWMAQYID

On to “SIAE_Q9HAT2_367_MPNTFMAVAMDLCDRDSPFGSIHPR (UniProt Q9HAT2)”, for which the “probe-labelled cysteine peptide fold change” value (10 µM) is -0.176 and the “probe-labelled cysteine peptide fold change” value (50 µM) is -0.565.

Turning to “SLPI_P03973_51+57_YKKPECQSDWQCPGK (UniProt P03973)”, the “probe-labelled cysteine peptide fold change” value is -0.301 (10 µM) and -0.883 (50 µM).

Turning to “SNUPN_O95149_356_GSSHSPDHPGCLMEN (UniProt O95149)”, the “probe-labelled cysteine peptide fold change” value (10 µM) was 0.0268 and the “probe-labelled cysteine peptide fold change” value (50 µM) is -0.656.

Regarding “RPP40_O75818_235_DLQCPVLQSSELEGTPEVSCR (UniProt O75818)”, the “probe-labelled cysteine peptide fold change” value (10 µM) was found to be 0.892 and the “probe-labelled cysteine peptide fold change” value (50 µM) was determined as 0.729.

Turning to “SAR1B_Q9Y6B6_102_NYLPAINGIVFLVDCADHER (UniProt Q9Y6B6)”, the “probe-labelled cysteine peptide fold change” value reads like this: (10 µM) 0.177; (50 µM) 0.151.

Consider “SASS6_Q6UVJ0_94_FIDLLQQCTQEHAK (UniProt Q6UVJ0)”, for which the “probe-labelled cysteine peptide fold change” value is, setting by setting: (10 µM) 0.0471; (50 µM) 0.0533.

Regarding “RSPRY1_Q96DX4_190_LTEILNLNGEVACQDSSHPAK (UniProt Q96DX4)”, the “probe-labelled cysteine peptide fold change” value is -0.258 (10 µM) and -0.129 (50 µM).

Turning to “SLC1A5_Q15758_467_SCTVLNVEGDALGAGLLQNYVDR (UniProt Q15758)”, the “probe-labelled cysteine peptide fold change” value by setting is: (10 µM) -0.0169; (50 µM) 0.588.

Regarding “RSL1D1_O76021_96_SDSEDICLFTK (UniProt O76021)”, the “probe-labelled cysteine peptide fold change” value was -0.0174 (10 µM) and -0.141 (50 µM).

As to “SEPHS2_Q99611_377_FGLLQGTSAETSGGLLICLPR (UniProt Q99611)”, the “probe-labelled cysteine peptide fold change” value by setting is: (10 µM) 0.196; (50 µM) -0.657.

For the target “SETDB1_Q15047_582_LFYLPHVCSYTCLSR (UniProt Q15047)”, the “probe-labelled cysteine peptide fold change” value is -0.142 (10 µM) and -0.048 (50 µM).

On to “SNRPC_P09234_6_FYCDYCDTYLTHDSPSVR (UniProt P09234)”, for which the “probe-labelled cysteine peptide fold change” value is, setting by setting: (10 µM) -0.122; (50 µM) -0.874.

For the target “SCAPER_Q9BY12_336_DSLHSCDHPLAEK (UniProt Q9BY12)”, the “probe-labelled cysteine peptide fold change” value (10 µM) is -0.0351 and the “probe-labelled cysteine peptide fold change” value (50 µM) is -0.308.

As for “RRP8_O43159_451_AQLSGLQLQPCLYK (UniProt O43159)”, the “probe-labelled cysteine peptide fold change” value by setting is: (10 µM) 0.0693; (50 µM) -0.167.

Consider “SLC25A16_P16260_246_THVNLLCGGVAGAIAQTISYPFDVTR (UniProt P16260)”, for which the “probe-labelled cysteine peptide fold change” value runs as follows: (10 µM) 0.365; (50 µM) 0.384.

Regarding “SNX14_Q9Y5W7_593_IPVFCIDVER (UniProt Q9Y5W7)”, the “probe-labelled cysteine peptide fold change” value (10 µM) amounted to 0.3 and the “probe-labelled cysteine peptide fold change” value (50 µM) was determined as 0.776.

In the case of “SPATA5_Q8NB90_574_VLCNEAGLCALRR (UniProt Q8NB90)”, the “probe-labelled cysteine peptide fold change” value reads like this: (10 µM) -0.161; (50 µM) -0.0738.

Take “SETX_Q7Z333_1398_AGSHTAQNSDIFVPESDRSDYNCTGGTEVLANSNR (UniProt Q7Z333)”: the “probe-labelled cysteine peptide fold change” value was -0.136 (10 µM) and -0.652 (50 µM).

Consider “SKAP2_O75563_186_DCCFEISAPDK (UniProt O75563)”, for which the “probe-labelled cysteine peptide fold change” value (10 µM) is 0.239 and the “probe-labelled cysteine peptide fold change” value (50 µM) stood at 0.128.

On to “SRI_P30626_75_CLTQSGIAGGYKPFNLETCR (UniProt P30626)”, for which the “probe-labelled cysteine peptide fold change” value is 0.0396 (10 µM) and -0.0761 (50 µM).

With “RTCB_Q9Y3I0_485_NVTDVVNTCHDAGISK (UniProt Q9Y3I0)”, the “probe-labelled cysteine peptide fold change” value (10 µM) is -0.0281 and the “probe-labelled cysteine peptide fold change” value (50 µM) is -0.0777.

With “SIPA1_Q96FS4_467_AHTPCTPHTTYR (UniProt Q96FS4)”, the “probe-labelled cysteine peptide fold change” value (10 µM) was 0.187 and the “probe-labelled cysteine peptide fold change” value (50 µM) came to 0.0943.

With “RUFY1_Q96T51_692_VCDSCHTLLLQR (UniProt Q96T51)”, the “probe-labelled cysteine peptide fold change” value (10 µM) was determined as 0.114 and the “probe-labelled cysteine peptide fold change” value (50 µM) was -0.0564.

On to “SPTLC2_O15270_99_CHHATER (UniProt O15270)”, for which the “probe-labelled cysteine peptide fold change” value is, setting by setting: (10 µM) 0.261; (50 µM) 0.971.

Regarding “SP1_P08047_633_KQHICHIQGCGK (UniProt P08047)”, the “probe-labelled cysteine peptide fold change” value reads like this: (10 µM) -0.185; (50 µM) -0.216.

Turning to “SETX_Q7Z333_1416_CMPSEPETIK (UniProt Q7Z333)”, the “probe-labelled cysteine peptide fold change” value was -0.13 (10 µM) and -0.585 (50 µM).

On to “SLC15A4_Q8N697_269_ILTYSCCSQK (UniProt Q8N697)”, for which the “probe-labelled cysteine peptide fold change” value is, setting by setting: (10 µM) -0.00859; (50 µM) -0.114.

As to “SCP2_P22307_115_QLIQGGVAECVLALGFEK (UniProt P22307)”, the “probe-labelled cysteine peptide fold change” value was -2.21 (10 µM) and -2.14 (50 µM).

For “SMS_P52788_256_TCGDVLDNLKGDCYQVLIEDCIPVLKR (UniProt P52788)”, the “probe-labelled cysteine peptide fold change” value reads like this: (10 µM) -0.302; (50 µM) -0.139.

For “SETD3_Q86TU7_36_CSSPAPGPGK (UniProt Q86TU7)”, the “probe-labelled cysteine peptide fold change” value is -0.0972 (10 µM) and -0.145 (50 µM).

Regarding “SON_P18583_1551_EMEHNTVCAAGTSPVGEIGEEK (UniProt P18583)”, the “probe-labelled cysteine peptide fold change” value runs as follows: (10 µM) 0.0276; (50 µM) -0.264.

With “SEC63_Q9UGP8_490_EQSICAAEEQPAEDGQGETNK (UniProt Q9UGP8)”, the “probe-labelled cysteine peptide fold change” value is 0.0683 (10 µM) and -0.228 (50 µM).

Turning to “SMPD4_Q9NXE4_221_TSDCAYFILVDR (UniProt Q9NXE4)”, the “probe-labelled cysteine peptide fold change” value is 0.14 (10 µM) and 0.266 (50 µM).

With “SRP68_Q9UHB9_173_LCESNR (UniProt Q9UHB9)”, the “probe-labelled cysteine peptide fold change” value worked out at 0.14 (10 µM) and 0.559 (50 µM).

Take “SMYD3_Q9H7B4_263_DQYCFECDCFR (UniProt Q9H7B4)”: the “probe-labelled cysteine peptide fold change” value is -0.0567 (10 µM) and 0.116 (50 µM).

For “SLC25A10_Q9UBX3_69_TDGILALYSGLSASLCR (UniProt Q9UBX3)”, the “probe-labelled cysteine peptide fold change” value is, setting by setting: (10 µM) 0.0966; (50 µM) 0.615.

For the target “SRD5A3_Q9H8P0_238_AGVVIHCNHR (UniProt Q9H8P0)”, the “probe-labelled cysteine peptide fold change” value (10 µM) stood at 0.00183 and the “probe-labelled cysteine peptide fold change” value (50 µM) is -0.036.

Consider “SEC62_Q99442_55_AVDCLLDSK (UniProt Q99442)”, for which the “probe-labelled cysteine peptide fold change” value by setting is: (10 µM) -0.122; (50 µM) -0.249.
